In PubChem BioAssay (EPA / NIEHS):
Several values for one entry are separate records, joined by “and”; a condition that tells them apart may be missing. Equal values may be shown once. More than one record can exist for a structure, and the calls need not agree. Activity calls are given as the source filed them. Rule for the calls: active = hit-call score of the fitted dose curve at least 0.9, where 1 is the maximum; inactive = score below 0.9.

The compounds below were run on Interferon-gamma inducible Protein 10 (IP10), CXCL10 (gene 3627) (assay: BSK_hDFCGF_IP10: BioMAP Diversity Plus: hDFCGF Assay for Interferon-gamma inducible Protein 10 (IP10) Biomarker Activity (AID 2283053)). Settings: primary human foreskin fibroblasts; actives raise or lower the signal.
Method: BSK_hDFCGF is a cell-based, multiplexed-readout assay that uses foreskin fibroblast, a human skin primary cell, with measurements taken at 24 hours after chemical dosing in a 96-well plate.BSK_hDFCGF_IP10 is an assay component measured in the BSK_hDFCGF assay. It measures IP-10 antibody related to regulation of gene expression using ELISA technology.Data from the assay component BSK_hDFCGF_IP10 was analyzed into 1 assay endpoint. This assay endpoint, BSK_hDFCGF_IP10, was analyzed with bidirectional fitting relative to DMSO as the negative control and baseline of activity. Using a type of binding reporter, gain or loss-of-signal activity can be used to understand changes in the signaling as they relate to the gene CXCL10. Furthermore, this assay endpoint can be referred to as a primary readout, because this assay has produced multiple assay endpoints where this one serves a signaling function. To generalize the intended target to other relatable targets, this assay endpoint is annotated to the cytokine intended target family, where the subfamily is chemotactic factor.
The levels of cell surface (or secreted, indicated by the prefix "s") biomarker endpoints were measured by ELISA. Overt cytotoxicity to cells in confluent adherent cultures (all systems other than the BT system) was assessed by measuring total protein levels using sulforhodamine B (SRB) staining in parallel cultures at the time of biomarker measurements, indicated as SRB endpoints. For proliferation assays for adherent cell types, individual cell types are cultured at sub-confluence and relative cell numbers quantified by SRB staining at time points optimized for each system (48 h: 3C and CASM3C systems; 72 h: BT and HDF3CGF systems; 96 h: SAg system). SRB was performed by staining cells with 0.1% SRB after fixation with 10% TCA and reading wells at 560 nm.Viability and proliferation of PBMC (T cells) was quantified by Alamar Blue reduction for the SAg and BT systems. For PBMC viability (referred to as PBMC Cytotoxicity within the assay endpoint names), cells were plated (75,000/well in a 96-well plate) and then chemical samples added for 1 h before addition of activators, SEB and TSST-1 (20 ng/mL final concentration each). Cells were incubated for 90 h. Then, Alamar Blue (20 uL/well) (Invitrogen, Cat DAL1100) was added for 6 h, and the plates were read with a fluorescence microplate reader at 546/580 nm (excitation/emission). For PBMC proliferation, cells were plated and activated as above but incubated for only 16 h prior to addition of Alamar Blue. Plates were read after 6 h.

Structure (SMILES)	outcome	AC50
C[C@]12CCC(=O)C=C1CC[C@@H]1[C@@H]2CC[C@@]2(C)[C@H]1CC[C@]2(C)O	inactive	
ClC1=C(Cl)[C@]2(Cl)[C@@H]3[C@@H]4C[C@@H]([C@H]5O[C@@H]45)[C@@H]3[C@@]1(Cl)C2(Cl)Cl	inactive	
CCCN(CCC)N=O	inactive	
CC(c1ccc(O)cc1)(c1ccc(O)cc1)c1ccc(O)cc1		25.6 µM (active)
Clc1ccc(C(c2ccccc2Cl)C(Cl)(Cl)Cl)cc1 (stereo not given)		7.73 µM (active)
C1CC2OC2CC1C1CO1 (stereo not given)	inactive	
O=C(O)C(F)(F)C(F)(F)C(F)(F)C(F)(F)C(F)(F)C(F)(F)C(F)(F)C(F)(F)F	inactive	32.4 µM (active) and 43.4 µM (active)
O=C(O)C(F)(F)C(F)(F)C(F)(F)C(F)(F)C(F)(F)C(F)(F)C(F)(F)C(F)(F)C(F)(F)F		28.5 µM (active) and 29.1 µM (active) and 32.8 µM (active)
CN(C)c1nc(=O)n(C2CCCCC2)c(=O)n1C	inactive	
CC1=C2C[C@H]3[C@@H](CC=C4C[C@@H](O)CC[C@@]43C)[C@@H]2CC[C@]12O[C@@H]1C[C@H](C)CN[C@H]1[C@H]2C	inactive	
Oc1ccc(Cl)cc1Cl	inactive	
CCC(C)(CC)c1cc(NC(=O)c2c(OC)cccc2OC)on1	inactive	
Cc1cc(O)ccc1Cl	inactive	
CCNc1nc(NC(C)C)nc(SC)n1		30.4 µM (active)
ClC1=C(Cl)[C@]2(Cl)[C@@H]3[C@H]4C[C@H]([C@@H]5O[C@H]45)[C@@H]3[C@@]1(Cl)C2(Cl)Cl	inactive	
Nn1cnnc1	inactive	
CC(C)C(=O)OCC(C)(C)C(OC(=O)C(C)C)C(C)C (stereo not given)	inactive	
CCCCCCCCOC(=O)c1ccccc1C(=O)OCCCCCCCC	inactive	
ClC1=C(Cl)[C@]2(Cl)[C@@H]3[C@@H](Cl)[C@H]4O[C@H]4[C@@H]3C1(Cl)C2(Cl)Cl	inactive	
Cc1cccc(C)c1N	inactive	

Structure (SMILES)	outcome	AC50
CC#Cc1cc(C)nc(Nc2ccccc2)n1	inactive	
CCC(C)c1cc([N+](=O)[O-])cc([N+](=O)[O-])c1O (stereo not given)	inactive	
CO/C=C(/C(=O)OC)c1ccccc1COc1cccc(C(F)(F)F)n1	inactive	
O=S(=O)(O)C(F)(F)C(F)(F)C(F)(F)C(F)(F)C(F)(F)C(F)(F)F	inactive	
C[C@]12CCC(=O)C=C1CC[C@@H]1[C@@H]2CC[C@]2(C)C(=O)CC[C@@H]12	inactive	
Clc1ccc(Cl)cc1	inactive	
Oc1c(Cl)c(Cl)c(Cl)c(Cl)c1Cl		10.2 µM (active) and 13.1 µM (active)
COS(=O)(=O)OC	inactive	
C=CC(N)=O	inactive	
CC(C)(c1ccccc1)c1ccc(O)cc1		34.1 µM (active)
NS(=O)(=O)C(F)(F)C(F)(F)C(F)(F)C(F)(F)C(F)(F)C(F)(F)C(F)(F)C(F)(F)F		20 µM (active) and 9.33 µM (active) and 8.26 µM (active)
CCOC(=O)C(O)(c1ccc(Cl)cc1)c1ccc(Cl)cc1		28.5 µM (active)
Cc1cc2c3c(c1)C(c1ccccc1)=N[C@@H](NC(=O)c1ccncc1)C(=O)N3CC2	inactive	
Oc1ccc(C(c2ccc(O)cc2)(C(F)(F)F)C(F)(F)F)cc1		16.6 µM (active)
CCC(C)(c1ccc(O)cc1)c1ccc(O)cc1		30.1 µM (active)
Cc1ccccc1O	inactive	
Cc1ccc(O)c(C)c1	inactive	
CC(C)(O)C(=O)Nc1ccc([N+](=O)[O-])c(C(F)(F)F)c1	inactive	
Cc1ccccc1CO[C@@H]1C[C@@]2(C(C)C)CC[C@]1(C)O2	inactive	
